Screens from PubChem BioAssay.
Most compounds without a hit are left out; they make up all but 7.3% or so of the library.
Rab9 promoter act: activators of Rab9 promoter | Huh7 Rab9 promoter-luciferase reporter, luminescence, 24 h | hit rate 2.8% among 320,000 | Potency, µM (highest dose often 9.22 µM), without a hit: at the highest dose activation, negative = inhibition, actives largely listed as activators; further: % of control where 0% means no effect; nearly all actives have a fitted effect of over 60% in size
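Cells were plated at 1500 per well in reduced-serum medium with 10% FBS and left 2 h. Compound in DMSO was then added for 24 h at 37 °C. Reporter signal was read by luminescence after 10 min with luciferase detection reagent.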
SMN2 splice up: SMN2 splice variant enhancement; HEK293 SMN2-luciferase splicing reporter, luminescence, 30-36 h; Potency, µM (titrated, usually from 46.1 µM), without a hit: top-dose activity change, positive = activation, actives largely listed as activators; hit rate 2.8% among 210,000; AID 1458; further: % of control where 0% means no effect; nearly all actives have a fitted effect of over 55% in size
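HEK293 cells carry an SMN2 minigene-luciferase reporter in which exon 7 inclusion puts luciferase in frame. Cells were seeded at 2000 cells/well, attached for 10-12 hours, then exposed to compounds for 30-36 hours at 37C before ONE-Glo luminescence.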
Luc counter: counter-screen: inhibitors of Kinase-Glo firefly luciferase | Q27757 | Kinase-Glo luciferase, ATP luminescence, 8 min | Potency, µM (top dose mostly 38.3 µM), for inactives: at the top dose activity change, negative = inhibition, hits mostly inhibitors | hit rate 0.28% among 200,000; further: on the % scale 0 is the no-effect control and ±100 the full control effect; nearly all actives have a fitted effect of over 60% in size
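Recombinant Kinase-Glo luciferase, 10 uM ATP (linear range), luciferin; imidazole pH 7.2 / KCl / MgCl2 / Tween / BSA buffer; 8 min RT; luminescence.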
NPC1 promoter act: activators of NPC1 promoter | Potency, µM (highest dose often 9.22 µM), for the others: top-dose activation, actives largely listed as activators | AID 485313 | hit rate 2.4% among 320,000 | Huh7 NPC1 promoter luciferase reporter, 24 h; further: % of control where 0% means no effect; nearly all actives have a fitted effect of over 60% in size
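Stably transfected Huh7 (NPC1 promoter→luciferase), 1500 cells/well in Opti-MEM + 10% FBS, 2 h settle, then compound 24 h at 37 °C. Luminescence after 10 min with Amplite reagent.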
ELG1 genotoxic: genotoxicity induction in ELG1-luciferase HEK293T cells | hit rate 1.3% among 330,000 | AID 504466 | Potency, µM (doses to about 46 µM), without a hit: at the highest dose activity change, positive = activation, actives largely listed as activators | HEK293T ELG1-luciferase reporter, luminescence, 16 h; further: % of control where 0% means no effect; nearly all actives have a fitted effect of over 60% in size
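16 hr compound incubation (37 °C, 5% CO2) of HEK293T cells carrying luciferase-tagged ELG1; luciferase then measured by ONE-Glo luminescence after 30 min at RT.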
FLuc counter: firefly luciferase modulation, counter-screen for miR-21 project | P08659 | purified FLuc, Km substrates, luminescence inhibition | Potency, µM (series often up to 57.5 µM), for the others: at the highest dose activity change, negative = inhibition, usual class: inhibitors | hit rate 6.9% among 360,000 | AID 588342;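 further: plate controls were vehicle for no effect and reference inhibitor for full effect; nearly all actives have a fitted effect of over 55% in size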
Target sequence (P08659 whole entry, looked up): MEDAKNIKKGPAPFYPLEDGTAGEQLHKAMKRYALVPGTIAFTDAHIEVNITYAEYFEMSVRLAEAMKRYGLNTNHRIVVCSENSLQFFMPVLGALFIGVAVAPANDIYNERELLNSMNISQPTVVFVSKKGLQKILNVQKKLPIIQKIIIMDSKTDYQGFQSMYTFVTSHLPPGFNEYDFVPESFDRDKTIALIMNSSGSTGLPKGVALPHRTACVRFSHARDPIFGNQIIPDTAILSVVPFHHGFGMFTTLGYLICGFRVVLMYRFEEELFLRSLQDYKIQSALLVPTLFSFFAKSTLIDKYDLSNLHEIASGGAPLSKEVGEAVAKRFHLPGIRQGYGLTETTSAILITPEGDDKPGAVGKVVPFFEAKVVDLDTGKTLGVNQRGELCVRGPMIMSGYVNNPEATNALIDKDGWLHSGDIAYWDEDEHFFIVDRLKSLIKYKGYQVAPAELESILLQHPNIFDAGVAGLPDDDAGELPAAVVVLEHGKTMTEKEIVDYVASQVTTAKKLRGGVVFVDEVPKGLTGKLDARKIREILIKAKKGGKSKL
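Purified P. pyralis luciferase, 10 nM final, with Km-level 10 uM D-luciferin and 10 uM ATP in 50 mM Tris acetate pH 7.5, 10 mM Mg acetate, 0.01% Tween-20, 0.05% BSA; 6-point qHTS titration about 60 µM downward; luminescence read.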
* hit, by the source's call; u = inconclusive; x = no result shown; [ ] = another dose, or the depositor's remark. The call rests on the fitted dose curve; in most records, active means well fitted curve in the direction sought with a large enough effect; inconclusive means small, poorly fitted or top-dose-only effect, or another doubt; inactive means no such curve, though single readings can be large; an effect the other way counts as inactive or inconclusive. Potency means the concentration at half of the fitted maximal effect.

SMILES	Rab9 promoter act	SMN2 splice up	Luc counter	NPC1 promoter act	ELG1 genotoxic	FLuc counter
O=C(CCc1nnc(Cc2ccc(-c3ccccc3)cc2)o1)NCC1CC1	0%	x	2%	1%	0%	-13%
CN(C(=O)Nc1ccc(Cl)cc1)c1c2c(nn1C)CCCC2	-6%	-10%	4%	-2%	0%	0%
O=C(/C=C/c1ccc(Cl)c(Cl)c1)NC1=NCCS1	2.2µM*	15%	4%	2.8µM*	18%	u
O/N=C/c1cccn1-c1ccc(O)cc1	4%	13%	-2%	-12%	-1%	1%
Cc1ccc(NC(=O)Nc2ccccc2C(=O)NCc2ccccc2)cc1	21%	2%	-4%	21%	u	4.8µM*
O=C(N/N=C/c1ccc(Cl)cc1Cl)c1cccc(F)c1	2µM*	u	-15%	1.8µM*	u	3.4µM*
CC(=O)Cn1ncc(N(C)Cc2ccccc2)c(Cl)c1=O	u	x	x	u	u	17µM*
CCCn1c(N)c(C(=O)CSc2nnc3ccccn23)c(=O)[nH]c1=O	x	x	x	x	0%	x
CC(CC(=O)N(C)CC(=O)Nc1ccc(N2CCOCC2)cc1)c1ccccc1 (stereo not drawn)	3%	x	x	2%	-6%	2%
CC(=O)NCCc1nc2cc(NC(=O)c3cccc([N+](=O)[O-])c3)ccc2n1C	2.8µM*	x	x	2.8µM*	u	u
COc1ccc(-n2nc(C(=O)O)c3ccccc3c2=O)c(OC)c1	-5%	18%	2%	-5%	-2%	1%
CCOC(=O)N1CCN(C(=O)CSc2nnc(-c3cc(OC)cc(OC)c3)o2)CC1	0%	u	-2%	0%	-20%	2%
Cc1cccc(-n2c(C)cc(C(=O)NC3CCCCC3)c2C)c1	3.5µM*	u	-1%	u	u	21µM*
Cn1nccc1C(=O)Oc1cccc(/C=N/NC(=O)c2ccccc2O)c1	9%	x	x	-1%	u	9.5µM*
CC(=O)c1ccc(NC(=O)Nc2ccc3c(c2)nc(C)n3C)cc1	3.2µM*	u	-7%	u	u	19µM*
Cc1cc(Cl)ccc1N=C1N=C(N)c2ccccc21	-6%	-3%	0%	-2%	0%	u
CCOc1ccc(/C=C2\SC(=S)N(CC(=O)N(CCO)C(C)(C)C)C2=O)cc1	-2%	-15%	-4%	0%	-8%	12µM*
CCOC(=O)c1ccc(-c2ccc(/C=N/NC(=O)CN(c3ccccc3Cl)S(C)(=O)=O)o2)cc1	u	11µM*	-1%	u	-6%	u
CCc1ccc(Cn2nnc(C(=O)Nc3cccc(C)c3)c2N)cc1	-7%	1%	3%	1%	9%	5%
CC(=O)c1ccc(OCCCOc2cccc3cccnc23)cc1	-2%	x	x	-9%	-7%	-12%
Cc1ccccc1NCc1nc2ccccc2n1CCOc1ccccc1	x	18µM*	x	x	x	9.5µM*
COc1cccc(/C=N/NC(=O)CN2CC(c3ccccc3)CC2=O)c1O (stereo not drawn)	-19%	-48%	-1%	-8%	4%	12µM*
Cc1cccc(C)c1Nc1c(-c2ccccc2F)nc2cccc(C)n12	x	-103%	x	x	x	1%
C(=C(c1ccccc1)c1ccccc1)c1ccccn1	2%	x	x	-3%	3%	1%
O=S(=O)(c1ccc2c(c1)OCCO2)C1CCC(O)CC1 (stereo not drawn)	2%	x	x	0%	x	5%
SMILES	Rab9 promoter act	SMN2 splice up	Luc counter	NPC1 promoter act	ELG1 genotoxic	FLuc counter
CSc1ccc(/C=C/C(=O)c2ccc(NC(C)=O)cc2)cc1	18%	5%	2%	13%	0%	3µM*
O=c1[nH]cnc2cc(-c3ccc(Br)cc3)sc12	2.8µM*	x	x	2.5µM*	u	7.6µM*
COc1ccc(-c2c(C#N)c(SCC(N)=O)nc3c2CCCC3)cc1	0%	-26%	2%	-7%	-1%	7%
CCn1c(SCC(=O)Nc2cc(C)nn2-c2ccccc2)nnc1-c1cccs1	-7%	x	x	-6%	-7%	0%
Cc1csc(NC(=O)[C@@H](NC(=O)c2ccccc2)C(C)C)n1	-7%	-5%	1%	-1%	9%	-1%
O=c1cccccc1NN=C1CCCCCC1	3.2µM*	x	x	2.2µM*	15µM*	6µM*
Cc1ccc(Nc2nc(C(=O)N3CCC(C(=O)N4CCN(C)CC4)CC3)cs2)cc1	18%	7%	-1%	14%	14%	-17%
Cc1cccc(N2CCN(C(=O)CN3C(=O)C4CC=CCC4C3=O)CC2)c1C (stereo not drawn)	3.2µM*	1%	4%	u	10%	17µM*
N#C/C(=C(/O)c1cc2ccccc2o1)c1nc2ccccc2s1	u	x	x	3.2µM*	3%	6.7µM*
CCN(CC)c1ccc(C(=O)NC(=S)N2CCN(Cc3ccc4c(c3)OCO4)CC2)cc1	1%	12%	-4%	0%	-3%	21µM*
O=C(Oc1ccccc1)c1ccc(NC(=O)c2ccco2)cc1	30%	9%	-26%	22%	u	2.7µM*
O=S(=O)(c1cnc[nH]1)N1CCN(c2ccc(Cl)cc2)CC1	-2%	-7%	-1%	0%	-2%	1%
CCOC(=O)Cc1csc(NC(=O)c2ccc3c(c2)OCO3)n1	0%	u	-7%	0%	2%	12µM*
Cc1ccc(-c2nc3sc4c(c3c(=O)n2N)CCCC4)cc1	0.63µM*	11µM*	-4%	1.3µM*	u	2.1µM*
Cc1ccccc1Nc1nc2ccccc2s1	2.5µM*	11µM*	-7%	3.5µM*	u	4.8µM*
O=C(c1ccc(Cl)cc1)c1nnc(-c2ccncc2)o1	14%	-17%	5%	12%	2%	u
c1ccc2c(-c3nn[nH]n3)cccc2c1	-1%	-6%	1%	1%	0%	-1%
CCOc1ccc2nc(NC(=O)CCn3cccc3)sc2c1	20%	12%	-2%	15%	1%	u
O=C(CSc1ncn[nH]1)Nc1ccc2c(c1)OCCO2	u	5%	-5%	12%	u	u
N#C/C(=C\c1cc([N+](=O)[O-])c(N2CCOCC2)cc1N1CCOCC1)c1nc2ccccc2[nH]1	-1%	1%	3%	-2%	-6%	-2%
Cc1ccc(C(=O)n2c(=S)nc3ccccn32)cc1	0.63µM*	2µM*	u	0.79µM*	u	0.12µM*
Cc1ccc(NC(=O)Nc2ncccc2C)cc1	2µM*	10µM*	-6%	2.8µM*	28%	7.6µM*
COc1ccc(/C=C/C(=O)Nc2ccc(N3CCOCC3)cc2)cc1	-3%	-29%	-2%	1%	-1%	-15%
Cc1c2ccccc2nc2c(F)c(NCCO)c(F)c(F)c12	22%	25%	-4%	3%	u	21µM*
O=C(Nc1ccc(F)cc1F)c1noc2c1CCC2	u	u	-10%	u	13%	15µM*
